Results: PubChem BioAssay (NCI)
Compounds without any hit were thinned out: in the full panel of roughly 83,000, 20% have a hit.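 Percent growth is the endpoint: 0 to 100 indicates growth inhibition (40 means 60% inhibition), 0 means no net growth, and negative values indicate cell death.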 Activity calls are given as the source filed them.

system: SNB-75 CNS; test: NCI-60 one-dose screen, 48 h (100 = growth as untreated, 0 = no growth, -100 = all killed); settings: 10 µM unless noted
Method: Growth inhibition of the SNB-75 human tumor cell line is measured as a screen for anti-cancer activity. Cells are grown in 96 well plates and exposed to the test compound for 48 hours. Compounds are tested at a single concentration, which is 10^-5 M for most compounds. The reported endpoint is percent growth (GI% or GIPRCNT), where numbers from 0 - 100% represent growth inhibition, and numbers from -100% - 0 represent cell death. For example, a value of 40 represents 60% growth inhibition. A value of 0 means no net growth occurred over the course of the experiment. A value of -40 indicates 40% of cells at the beginning of the experiment died by the end of the experiment. A value of -100 means all cells are dead at the end of the experiment.
NCI-60 Human Tumor Cell Lines Screen was performed using the standard one-dose NCI protocol, which is described in more detail at https://dtp.cancer.gov/discovery_development/nci-60/default.htm.
Compounds with GIPRCNT values below 10 were considered active. Activity score was based on GIPRCNT using the following formula: […]
Score is 0 for GIPRCNT values of 100 or above, 50 for GIPRCNT values of 0, and 100 for GIPRCNT values of -100.

Row | Compound | growth
1 | Oc1c(CN2CCC(N3CCCCC3)CC2)cc(Cc2cc(CN3CCC(N4CCCCC4)CC3)c(O)c3ncccc23)c2cccnc12 | 54.1% (inactive)
2 | C=CC(=O)Nc1ccc(Oc2nccc(Nc3nnc(-c4ccc(C)cc4)s3)n2)cc1 | 61% (inactive)
3 | COc1cc2c(cc1OCCCCN1CCN(C(=S)SCCC(C#N)(c3ccccc3)c3ccccc3)CC1)N=C[C@@H]1CCCN1C2=O | -82.3% (active)
4 | O=C(Nc1ccc(Cl)cc1)Oc1c(Cl)c(Cl)c(Cl)c(Cl)c1Cl | 83.3% (inactive)
5 | Cc1c2ccncc2c(C)c2c1c1cc(CO)ccc1n2C | 13.3% (inactive)
6 | C#CC#CC#CC#CC#CC#CC#CC#CCC1OC[C@H](COC(=O)O[C@@H](C(=O)O[C@H]2C[C@@]3(O)[C@@H](OC(=O)c4ccccc4)[C@@H]4[C@]5(OC(C)=O)CO[C@@H]5C[C@H](O)[C@@]4(C)C(=O)[C@H](OC(C)=O)C(=C2C)C3(C)C)[C@@H](NC(=O)c2ccccc2)c2ccccc2)O1 (stereo not given in full) | 7.72% (active)
7 | O=[N+]([O-])c1cc(NS(=O)(=O)c2ccccc2)ccc1NS(=O)(=O)c1ccccc1 | 125% (inactive)
8 | O=C1/C(=C/c2ccccc2F)CN(C(=O)C(Cl)Cl)C/C1=C\c1ccccc1F | -18.4% (active)
9 | C#CCn1cnc2cnc(Nc3cccc(NC(=O)C=C)c3)nc21 | 86.2% [6.25 µM] (inactive)
10 | Fc1cccc(-c2ccc3c(c2)C2(CCNCC2)CN3)c1 | 92% (inactive)
11 | Cc1nc2sc(C(=O)Nc3cccc(Br)c3C)c(N)c2cc1C(O)c1ccccc1 (stereo not given) | 52.6% (inactive)
12 | C=C1CC[C@@H]2C(C)(C)[C@@H](O)CC[C@@]2(C)[C@@H]1COc1ccc2ccc(=O)oc2c1 | 83.8% (inactive)
13 | CNC(=O)c1ccccc1Nc1nc(Nc2cc(OC)c(OC)c(OC)c2)ncc1Br | -55% (active)
14 | COc1cc(/C=C2\CN(S(=O)(=O)c3ccccc3)C/C(=C\c3cc(CN4CCCCC4)c(O)c(OC)c3)C2=O)cc(CN2CCCCC2)c1O | -91.7% (active)
15 | Cc1ccc(/C=C/C(=O)c2ccc(-n3cc(CN4CCN(c5cc6c(cc5F)c(=O)c(C(=O)O)cn6C5CC5)CC4)nn3)cc2)cc1 | 70.8% (inactive)
16 | FC(F)(F)c1ccc(Cn2cc(CSc3nc4ccccc4s3)nn2)cc1 | 94% (inactive)
17 | CNC1=CC(=O)c2c(C(=O)OC)c(C)[n+]([O-])c(C)c2C1=O | 147% (inactive)
18 | O=C(NC(Cc1nnc2n(Cc3ccccc3)c(=O)c3c4c(sc3n12)CCCC4)c1ccccc1)c1ccccc1 (stereo not given) | 81.3% (inactive)
19 | COC(=O)c1c2c(c(C)[n+]([O-])c1C)C(=O)C(NCc1cccc(Cl)c1)=CC2=O | 127% (inactive)
20 | CCN1C(=O)N(CC)C2C1NC(=S)N2/N=C/c1ccc(C(F)(F)F)cc1 (stereo not given) | 48.5% (inactive)

Row | Compound | growth
21 | COc1cccc(/C=C/C(=O)c2cc3c(N)c(C(=O)Nc4cccc5ccccc45)sc3nc2C)c1 | -16.4% (active)
22 | NC(=O)c1c(NC(=O)c2cccs2)sc2c1CCC(=O)C2 | 28.3% (inactive)
23 | Cc1ccc(C)c2c(C)c(C(=O)Nc3cccc(-n4cccn4)c3)oc12 | 86.6% [50 µM] (inactive)
24 | Fc1ccc(Cn2cc(CSc3nc4ccccc4o3)nn2)cc1 | 92.2% (inactive)
25 | Cc1cc(Nc2ccc(C(=O)N3CCCC3)cc2)nc(NCCCNc2ccnc3cc(Cl)ccc23)n1 | 91.2% (inactive)
26 | Cc1nc2ccccc2c(/C=C/c2ccccc2)c1C(=O)/C=C/c1ccccc1 | 19.7% (inactive)
27 | CC1CCN(C(=S)SCC(=O)NC(=O)c2ccccc2)CC1 | 96.5% (inactive)
28 | CC1(C)CC(=O)c2c(nn(-c3ccc(Br)cc3)c2-c2cn(-c3ccccc3)nc2-c2cccnc2)C1 | 84.3% (inactive)
29 | COc1ccc(C(=O)Cn2c(C(=O)c3ccc(Cl)cc3)nc3ccccc32)cc1 | 53.8% (inactive)
30 | CSc1nn2c(-c3ccc4ccccc4c3)ccnc2c1C#N | -7.71% (active)
31 | NS(=O)(=O)c1ccc(-c2cc(-c3nnc(SCC(=O)Nc4ccc(C(=O)/C=C/c5ccc(Cl)cc5)cc4)n3-c3ccccc3)c3ccccc3n2)cc1 | 54% (inactive)
32 | O=C1/C=C/[C@@H](O)[C@@H]2C[C@@H](O)C[C@H]2/C=C/CCC[C@@H](O)CCO1 | 41.2% (inactive)
33 | Nc1[nH]n2cc(-c3ccc(F)cc3)nc2c1N=Nc1ccc(S(N)(=O)=O)cc1 | 56.4% (inactive)
34 | O=C(O)[C@@H](Cc1ccc2ccccc2c1)NC(=O)n1c2ccccc2c2ccccc21 | 20.1% (inactive)
35 | CCN1C(=O)N(CC)C2Nn3c(s/c(=C\c4ccccc4Br)c3=O)=NC21 (stereo not given) | -1.27% (active)
36 | COc1cccc(CNc2c3ccccc3nc3ccccc23)c1 | 56.9% (inactive)
37 | O=C(/C=C/c1cccc(Cl)c1Cl)Nc1ncc(Cc2ccccc2Cl)s1 | 36.4% (inactive)
38 | COc1cc(OC)cc(-c2ccc(-c3ccc(C(=N)N)o3)o2)c1 | 87.6% (inactive)
39 | COc1ccc(Oc2nc(Nc3ccc(N4CCOCC4)cc3)ncc2NC(=O)Nc2cc(OC)cc(OC)c2)cc1 | 53.3% (inactive)
40 | Nc1[nH]c(=S)nc2oc(-c3ccccc3)c(-c3ccccc3)c12 | 90.3% (inactive)
